Compounds without any hit were thinned out: in the full panel of roughly 79,000, 15% have a hit. Unmarked numbers belong to inactive results. Calls of active or inactive are those of the source. No stated cut-off is given here; in the data, active means growth inhibition above about 70%; inactive means the rest.
What was measured:
[1] = NCI Yeast Anticancer Drug Screen. Data for the rad52 strain (AID 147);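 further: 0% = growth of vehicle-treated control cultures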; conditions: S. cerevisiae rad52 mutant growth inhibition, active compounds read high
Method in brief: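 Measured: yeast growth inhibition. System: strain with a defined DNA damage repair alteration. Reference: vehicle-treated control cultures.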

[2] = NCI Yeast Anticancer Drug Screen. Data for the wt1 strain (AID 149);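 further: 0% = growth of vehicle-treated wt1 cultures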; conditions: S. cerevisiae wt1 strain (SPY 50644) growth inhibition, active compounds read high
Method in brief: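 Using yeast strain wt1, compound-induced growth inhibition was determined against vehicle-treated cultures.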

[3] = NCI Yeast Anticancer Drug Screen. Data for the mgt1 strain (AID 153); conditions: S. cerevisiae mgt1 mutant growth inhibition, active compounds read high
Method in brief: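 After exposure of the mgt1 yeast mutant to compound, growth was measured and reported as inhibition compared with vehicle controls.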

[4] = NCI Yeast Anticancer Drug Screen. Data for the rad50 strain (AID 155);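 further: 0% = growth of vehicle-only cultures of the same strain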; conditions: S. cerevisiae rad50 strain growth inhibition, active compounds read high
Method in brief: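 Relative growth inhibition (compound vs vehicle) was measured in yeast with a defined repair-gene alteration.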

[5] = NCI Yeast Anticancer Drug Screen. Data for the mec2-1 strain (AID 157); conditions: S. cerevisiae mec2-1 strain, active compounds read high
Method in brief: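 Test agents were screened against the mec2-1 yeast strain, with defined DNA repair or cell cycle alteration. Growth was scored as inhibition against vehicle-only controls.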

[6] = NCI Yeast Anticancer Drug Screen. Data for the rad14 strain (AID 159);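 further: 0% = growth of vehicle-treated control cultures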; conditions: S. cerevisiae rad14 strain growth inhibition, active compounds read high
Method in brief: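 Screen for anticancer potential: a yeast strain altered in DNA damage repair is grown with compound, and reduced growth is quantified against vehicle controls.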

[7] = NCI Yeast Anticancer Drug Screen. Data for the sgs1 mgt1 strain (AID 161);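 further: 0% = growth of cultures given vehicle only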; conditions: S. cerevisiae sgs1 mgt1 strain, active compounds read high
Method in brief: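 Mutant yeast exposed to compound; growth scored against vehicle-only wells.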

[8] = NCI Yeast Anticancer Drug Screen. Data for the CLN2oe strain (AID 163);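 further: 0% = growth of vehicle-only control cultures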; conditions: S. cerevisiae CLN2oe strain, active compounds read high
Method in brief: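 Here, growth inhibition in a cell-cycle-altered yeast strain after compound exposure was quantified against vehicle control growth.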

[9] = NCI Yeast Anticancer Drug Screen. Data for the cln2 rad14 strain (AID 165);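 further: 0% = growth equal to vehicle treated cultures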; conditions: S. cerevisiae cln2 rad14 strain, active compounds read high
Method in brief: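 Growth of compound-exposed yeast (cln2 rad14 genotype) measured and expressed as inhibition relative to vehicle.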

[10] = NCI Yeast Anticancer Drug Screen. Data for the bub3 strain (AID 167); conditions: S. cerevisiae bub3 mutant strain, active compounds read high
Method in brief: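 Screening used yeast with an engineered genetic alteration affecting cell cycle control. Compound-exposed cultures were compared with vehicle cultures, and reduced growth was taken as inhibition.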

[11] = NCI Yeast Anticancer Drug Screen. Data for the wt2 strain (AID 169);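 further: 0% = growth of vehicle-treated yeast cultures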; conditions: S. cerevisiae wt2 strain growth inhibition, active compounds read high
Method in brief: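 Genetically defined yeast strains from a DNA-repair/cell-cycle panel were used. Compound-exposed yeast growth was measured, and the inhibition was calculated relative to vehicle treatment.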

[12] = NCI Yeast Anticancer Drug Screen. Data for the mlh1 strain (AID 171);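 further: 0% = growth of vehicle-treated control cultures of the same strain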; conditions: S. cerevisiae mlh1 strain growth inhibition, active compounds read high
Method in brief: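 Here the genetically defined yeast mutant is grown with each compound, and the extent to which its growth falls below that of vehicle-exposed cells is reported.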

[13] = NCI Yeast Anticancer Drug Screen. Data for the sgs1 strain (AID 173);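 further: 0% = growth of vehicle-only control cultures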; conditions: S. cerevisiae sgs1 mutant, active compounds read high
Method in brief: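 Relative growth inhibition, referenced to vehicle, was determined in a yeast strain with a defined alteration affecting DNA damage repair or cell cycle control after compound exposure.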

[14] = NCI Yeast Anticancer Drug Screen. Data for the mlh1 rad18 strain (AID 175); conditions: S. cerevisiae mlh1 rad18 strain growth inhibition, active compounds read high
Method in brief: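 In this whole-cell yeast screen, a strain with altered DNA damage repair is challenged with compound, and its growth is measured against matched vehicle-treated controls.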

[15] = NCI Yeast Anticancer Drug Screen. Data for the rad50EPP+ strain (AID 151);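 further: 0% = growth of vehicle-treated control cultures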; conditions: S. cerevisiae rad50 mutant strain, active compounds read high
Method in brief: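 One strain with a rad50 alteration (rad50EPP+) was compound-treated, its growth then compared to that of vehicle controls.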

[16] = NCI Yeast Anticancer Drug Screen. Data for the rad18 strain (AID 177); conditions: S. cerevisiae rad18 mutant growth inhibition, active compounds read high
Method in brief: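 Screen uses a yeast strain with a defined lesion in DNA damage repair; compound effect is read as loss of growth compared to untreated vehicle cultures.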

[17] = at 5.0 µM (retest, dose inferred, filed as 0.5)
[18] = at 50.0 µM (retest, dose inferred, filed as 5.0)

## Cc1ccc(S(=O)(=O)N/N=C/C(Br)=C(/Br)C(=O)O)cc1
[1]; at 1.2 µM
  growth inhibition: 31%
[1]; at 3.7 µM
  growth inhibition: 59%
[1]; at 11.0 µM
  growth inhibition: 86% (active)
[1]; at 33.0 µM
  growth inhibition: 95% (active)
[1]; at 100.0 µM
  growth inhibition: 89% (active)
[2]; at 1.2 µM
  growth inhibition: 29%
[2]; at 3.7 µM
  growth inhibition: 28%
[2]; at 11.0 µM
  growth inhibition: 43%
[2]; at 33.0 µM
  growth inhibition: 91% (active)
[2]; at 100.0 µM
  growth inhibition: 41%
[3]; at 1.2 µM
  growth inhibition: 35%
[3]; at 3.7 µM
  growth inhibition: 48%
[3]; at 11.0 µM
  growth inhibition: 79% (active)
[3]; at 33.0 µM
  growth inhibition: 98% (active)
[3]; at 100.0 µM
  growth inhibition: 89% (active)
[4]; at 1.2 µM
  growth inhibition: 41%
[4]; at 3.7 µM
  growth inhibition: 61%
[4]; [17]
  growth inhibition: 38%
[4]; at 11.0 µM
  growth inhibition: 86% (active)
[4]; at 33.0 µM
  growth inhibition: 97% (active)
[4]; [18]
  growth inhibition: 79% (active)
[4]; at 50.0 µM
  growth inhibition: 57.8%
[4]; at 100.0 µM
  growth inhibition: 95% (active)
[5]; at 1.2 µM
  growth inhibition: 20%
[5]; at 3.7 µM
  growth inhibition: 35%
[5]; [17]
  growth inhibition: -11%
[5]; at 11.0 µM
  growth inhibition: 57%
[5]; at 33.0 µM
  growth inhibition: 96% (active)
[5]; [18]
  growth inhibition: 10%
[5]; at 50.0 µM
  growth inhibition: 43.8%
[5]; at 100.0 µM
  growth inhibition: 70% (active)
[6]; at 1.2 µM
  growth inhibition: 14%
[6]; at 3.7 µM
  growth inhibition: 28%
[6]; at 11.0 µM
  growth inhibition: 50%
[6]; at 33.0 µM
  growth inhibition: 97% (active)
[6]; at 100.0 µM
  growth inhibition: 95% (active)
[7]; [17]
  growth inhibition: 1%
[7]; [18]
  growth inhibition: 43%
[7]; at 50.0 µM
  growth inhibition: 62.8%
[8]; at 1.2 µM
  growth inhibition: 3%
[8]; at 3.7 µM
  growth inhibition: 8%
[8]; at 11.0 µM
  growth inhibition: 21%
[8]; at 33.0 µM
  growth inhibition: 54%
[8]; at 100.0 µM
  growth inhibition: 43%
[9]; [17]
  growth inhibition: 24%
[9]; [18]
  growth inhibition: 42%
[9]; at 50.0 µM
  growth inhibition: 25.2%
[10]; at 1.2 µM
  growth inhibition: -5%
[10]; at 3.7 µM
  growth inhibition: 1%
[10]; [17]
  growth inhibition: -27%
[10]; at 11.0 µM
  growth inhibition: 49%
[10]; at 33.0 µM
  growth inhibition: 93% (active)
[10]; [18]
  growth inhibition: 37%
[10]; at 50.0 µM
  growth inhibition: 64.2%
[10]; at 100.0 µM
  growth inhibition: 82% (active)
[11]; at 1.2 µM
  growth inhibition: -3%
[11]; at 3.7 µM
  growth inhibition: 10%
[11]; at 11.0 µM
  growth inhibition: 48%
[11]; at 33.0 µM
  growth inhibition: 99% (active)
[11]; at 100.0 µM
  growth inhibition: 98% (active)
[12]; at 1.2 µM
  growth inhibition: 35%
[12]; at 3.7 µM
  growth inhibition: 48%
[12]; at 11.0 µM
  growth inhibition: 79% (active)
[12]; at 33.0 µM
  growth inhibition: 98% (active)
[12]; at 100.0 µM
  growth inhibition: 89% (active)
[13]; at 1.2 µM
  growth inhibition: 28%
[13]; at 3.7 µM
  growth inhibition: 38%
[13]; at 11.0 µM
  growth inhibition: 56%
[13]; at 33.0 µM
  growth inhibition: 95% (active)
[13]; at 100.0 µM
  growth inhibition: 77% (active)
[14]; [17]
  growth inhibition: 25%
[14]; [18]
  growth inhibition: 69%
[14]; at 50.0 µM
  growth inhibition: 91.9% (active)

## CCC(/C=C/c1ccccc1)=N\Nc1ccc(Cl)c(Cl)c1
[1]; at 1.2 µM
  growth inhibition: 7%
[1]; at 3.7 µM
  growth inhibition: 11%
[1]; at 11.0 µM
  growth inhibition: 17%
[1]; at 33.0 µM
  growth inhibition: 87% (active)
[1]; at 100.0 µM
  growth inhibition: 92% (active)
[2]; at 1.2 µM
  growth inhibition: 0%
[2]; at 3.7 µM
  growth inhibition: -3%
[2]; at 11.0 µM
  growth inhibition: -4%
[2]; at 33.0 µM
  growth inhibition: 24%
[2]; at 100.0 µM
  growth inhibition: 93% (active)
[15]; at 1.2 µM
  growth inhibition: 9%
[15]; at 3.7 µM
  growth inhibition: 20%
[15]; at 11.0 µM
  growth inhibition: 28%
[15]; at 33.0 µM
  growth inhibition: 29%
[15]; at 100.0 µM
  growth inhibition: 29%
[3]; at 1.2 µM
  growth inhibition: -3%
[3]; at 3.7 µM
  growth inhibition: 4%
[3]; at 11.0 µM
  growth inhibition: -4%
[3]; at 33.0 µM
  growth inhibition: -3%
[3]; at 100.0 µM
  growth inhibition: 95% (active)
[5]; at 1.2 µM
  growth inhibition: -2%
[5]; at 3.7 µM
  growth inhibition: -1%
[5]; [17]
  growth inhibition: -1%
[5]; at 11.0 µM
  growth inhibition: -5%
[5]; at 33.0 µM
  growth inhibition: 22%
[5]; [18]
  growth inhibition: 81% (active)
[5]; at 50.0 µM
  growth inhibition: 72.5% (active)
[5]; at 100.0 µM
  growth inhibition: 92% (active)
[7]; [17]
  growth inhibition: 3%
[7]; [18]
  growth inhibition: 74% (active)
[7]; at 50.0 µM
  growth inhibition: 82.5% (active)
[8]; at 1.2 µM
  growth inhibition: -2%
[8]; at 3.7 µM
  growth inhibition: -8%
[8]; at 11.0 µM
  growth inhibition: -9%
[8]; at 33.0 µM
  growth inhibition: 36%
[8]; at 100.0 µM
  growth inhibition: 89% (active)
[9]; [17]
  growth inhibition: 1%
[9]; [18]
  growth inhibition: 71% (active)
[9]; at 50.0 µM
  growth inhibition: 85.7% (active)
[10]; at 1.2 µM
  growth inhibition: -2%
[10]; at 3.7 µM
  growth inhibition: 2%
[10]; [17]
  growth inhibition: 2%
[10]; at 11.0 µM
  growth inhibition: 14%
[10]; at 33.0 µM
  growth inhibition: 85% (active)
[10]; [18]
  growth inhibition: 93% (active)
[10]; at 50.0 µM
  growth inhibition: 94.3% (active)
[10]; at 100.0 µM
  growth inhibition: 91% (active)
[11]; at 1.2 µM
  growth inhibition: -2%
[11]; at 3.7 µM
  growth inhibition: -5%
[11]; at 11.0 µM
  growth inhibition: 7%
[11]; at 33.0 µM
  growth inhibition: 22%
[11]; at 100.0 µM
  growth inhibition: 95% (active)
[12]; at 1.2 µM
  growth inhibition: -4%
[12]; at 3.7 µM
  growth inhibition: -2%
[12]; at 11.0 µM
  growth inhibition: 0%
[12]; at 33.0 µM
  growth inhibition: 39%
[12]; at 100.0 µM
  growth inhibition: 94% (active)
[13]; at 1.2 µM
  growth inhibition: -3%
[13]; at 3.7 µM
  growth inhibition: -17%
[13]; at 11.0 µM
  growth inhibition: 17%
[13]; at 33.0 µM
  growth inhibition: 67%
[13]; at 100.0 µM
  growth inhibition: 95% (active)
[14]; [17]
  growth inhibition: 9%
[14]; [18]
  growth inhibition: 93% (active)
[14]; at 50.0 µM
  growth inhibition: 91.3% (active)
[16]; at 1.2 µM
  growth inhibition: 6%
[16]; at 3.7 µM
  growth inhibition: 16%
[16]; at 11.0 µM
  growth inhibition: 8%
[16]; at 33.0 µM
  growth inhibition: 43%
[16]; at 100.0 µM
  growth inhibition: 95% (active)

Reference: PubChem BioAssay (NCI)
